Compound activity (PubChem BioAssay)
This is a sample that favours compounds with a hit; in the whole collection about 3.2% have one here.
ClpP mod: qHTS Assay for Activators of ClpP; ATP-dependent Clp protease proteolytic subunit (Bacillus subtilis (strain 168)), P80244; purified B. subtilis ClpP, FRET peptide cleavage, 20 min; Potency, µM (titrated, usually from 57.5 µM); hit rate 1.9% among 340,000; AID 651965, 2013; active = well fitted falling curve with a large enough effect; inconclusive = small, poorly fitted or top-dose-only effect; inactive = no such curve, though single readings can be large or run the other way; also: the source files actives as falling curves though it sought activators and does not explain the sign; nearly all actives have a fitted effect of over 65% in size
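Buffer: 100 mM Tris/HCl pH8, 100 mM KCl, 0.05% low protease BSA, 2.5% glycerol, 0.01% Tween-20. ClpP 10 microg/mL final; 20 min RT; delta FRET normalized to ADEP and DMSO controls.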
GLP1R inv ag: inverse agonists of human GLP-1 receptor; HEK293 GLP-1R CRE-luciferase, luminescence, 24 h; GLP-1R form is constitutively active; Potency, µM (series often up to 38.3 µM), usual class: inhibitors; hit rate 1.6% among 410,000; AID 624417; also: nearly all actives have a fitted effect of over 55% in size
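Stable HEK293 clone (constitutively active GLP-1R + cAMP-response luciferase); 200 cells/uL plated, 12 h pre-culture, compound 24 hr, 37 deg C/5% CO2; detection reagent 12 min RT; luminescence.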
GLP1R ag: activates the human GLP-1 receptor; hit rate 0.007% among 380,000; Potency, µM (doses to about 45.6 µM), hits mostly activators; AID 624172; HEK293 GLP-1R CRE-luciferase, luminescence, 4-6 h; cells express a hypersensitive GLP-1R form; P43220
HEK293 tox: cytotoxicity counter-screen for GLP-1 receptor inverse agonists. HEK293 cAMP-luciferase reporter cells, luminescence, 24 h. Potency, µM (series often up to 38.3 µM), actives largely listed as inhibitors. hit rate 0.13% among 410,000. AID 624418;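 also: loss of luciferase light is scored as toxicity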
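Cells in DMEM/10% Nu serum/1% pen-strep, 1536-well format. Pre-incubated 12 h, dosed with 23 nL compound, incubated a further 24 h. Luciferase detection, 12 min at room temp, luminescence.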
Hits are given with their value; 0 = inactive; ? = inconclusive; - = no result given; [ ] = dose if it differs, or a comment. Unless noted, calls follow the shape of the dose curve; as a rule, active = well fitted curve in the direction sought with a large enough effect; inconclusive = small, poorly fitted or top-dose-only effect, or another doubt; inactive = no such curve, though single readings can be large; an effect the other way counts as inactive or inconclusive.

SMILES	ClpP mod	GLP1R inv ag	GLP1R ag	HEK293 tox
Cc1cc(N2CCCCC2)n2ncc(-c3ccc(Cl)cc3)c2n1	32µM	0	0	0
Cc1cc(N2CCN(C)CC2)n2nc(-c3ccc(Cl)cc3)nc2n1	0	0	0	0
O=C(Nc1cccc(-c2nnc(-c3ccco3)o2)c1)C(c1ccccc1)c1ccccc1	11µM	8.9µM	0	0
O=C(NC1CCCCCC1)C1c2ccccc2C(=O)N1Cc1ccc(F)cc1 (stereo not drawn)	0	0	-	0
Cc1ccc(S(=O)(=O)N2[C@@H](c3ccc(Cl)cc3)C(C(=O)O)=CC[C@H]2c2ccc(Cl)c(Cl)c2)cc1	0	3.5µM	0	0
CCCS(=O)(=O)NC(=O)C1(C)CCCN(C(=O)c2cncc(Br)c2)C1 (stereo not drawn)	0	0	0	0
Cc1ccc(CNc2ccc(-c3nc(-c4ccco4)no3)cc2[N+](=O)[O-])cc1	0	0	-	0
COc1ccc(NC(=O)Cn2nnc(-c3ccccc3NS(=O)(=O)c3ccccc3)n2)cc1	0	7.1µM	0	0
COc1ccccc1CNc1ccc(-c2nc(-c3ccco3)no2)cc1[N+](=O)[O-]	0	0	-	0
COc1cccc(NC(=O)c2cccc(S(=O)(=O)N3CCN(Cc4ccccc4)CC3)c2)c1	-	6.31µM	0	0
CC1CCc2c(cc(-c3ccccc3)n2-c2ccc(C(=O)NC(C)C)cc2)C1 (stereo not drawn)	0	6.31µM	-	0
CCCC(=O)OCCNC(=O)c1cc2ccccc2oc1=O	17.8µM	0	0	0
CCN(CC)S(=O)(=O)c1ccc(C)c(NC(=O)COc2ccc3c(C)cc(=O)oc3c2)c1	25µM	0	0	0
CN1CCN(c2ccccc2NC(=O)c2ccc(OCc3ccccc3)cc2)CC1	0	11µM	0	?
Cc1ccc(-c2cc(C)nc3nc(N)nn23)cc1	14.1µM	0	0	0
CC(=O)c1ccc(NS(=O)(=O)c2cnc(N)nc2)cc1	0	0	-	0
CN(Cc1ccccc1)C(=O)c1cc2c(s1)-c1ccc(Cl)cc1SC2	25µM	?	-	0
O=C(Nc1cccc(OC(F)(F)F)c1)C1Cc2c(-c3ccccc3Oc3ccccc3)ccnc2O1 (stereo not drawn)	0	13µM	0	0
CCCCn1cc2c(c1-c1ccccc1Br)c(=O)n(C)c(=O)n2C	0	0	-	0
Cc1ccc(OCc2nc3ccccc3n2CCOc2ccc(Cl)cc2)cc1	0	?	-	0
CCOC(=O)c1c(NC(=O)CN2CCN(C)CC2)sc(C(=O)Nc2ccccc2)c1C	-	13µM	0	0
Nc1cc(C(=O)O)ccc1Nc1ccccc1	10µM	0	0	0
O=C(Nc1cccc(-c2cc3ccccc3oc2=O)c1)c1ccc(Br)o1	35.5µM	?	0	0
CCC(C(=O)N1CCN(c2cccc(Cl)c2)CC1)c1ccccc1 (stereo not drawn)	0	5µM	0	0
COc1cccc(/C=C(/C(=O)OCC(N)=O)c2ccccc2)c1	-	?	0	0
SMILES	ClpP mod	GLP1R inv ag	GLP1R ag	HEK293 tox
c1ccc(-c2ccc(-c3nc(-c4ccccn4)no3)cc2)cc1	25.1µM	0	0	0
N#C/C(=C(/O)COC(=O)CSc1ccc(Cl)cc1)c1nc2ccccc2[nH]1	0	?	0	8.91µM
O=c1oc2ccccc2cc1-c1nc2c(s1)CCCC2	35.5µM	?	0	0
Cc1ccccc1Nc1cc(C(=O)NCc2cccs2)c2ccccc2n1	0	?	-	0
Cc1ccc(CNC(=O)c2cn(C)c(=O)c3c2c2ccccc2n3C)o1	14.1µM	0	0	0
O=S1(=O)N=C(Nc2nc3c(s2)CCCC3)c2ccccc21	0	4.47µM	0	?
N#Cc1nc(-c2ccccc2F)oc1NCCN1CCOCC1	0	0	0	0
c1ccc2c(c1)OCC(c1nnc3sc(-c4ccc5c(c4)OCO5)nn13)O2 (stereo not drawn)	28.2µM	0	0	0
COc1ccccc1NS(=O)(=O)c1cccc(C(=O)NC2CCN(Cc3ccccc3)CC2)c1	-	?	0	0
CCN(CC)c1ccc(/C=N/NC(=S)NCc2ccc(OC)cc2)cc1	-	0	0	0
CCN1CCN(C(=O)c2ccc3c(c2)c(C)c(C)n3Cc2ccccc2)CC1	0	0[7.66 µM]	0	0[7.66 µM]
CCOC(=O)C1CCN(C(=O)COC(=O)c2nc3nc(C)cc(C)n3n2)CC1	0	0	0	0
Cc1ccccc1Cn1c(=O)n(Cc2ccco2)c(=O)c2sc3ccccc3c21	?	0	0	0
NC(Cc1ccc(C(F)(F)F)cc1)c1csc(NC(=O)Nc2ccccc2Oc2ccccc2)n1 (stereo not drawn)	0	?	0	11.2µM
Cc1cc(C)c(NC(=O)COc2ccc3c(C)cc(=O)oc3c2)c(C)c1	0	0	-	0
CSCCC(NC(=O)C1CCC(C)CC1)C(=O)N1CCN(c2ccccn2)CC1 (stereo not drawn)	?	0	0	0
CSc1cccc(NC(=O)C2CCN(c3ncnc4c3nc3n4CCCCC3)CC2)c1	0	0	-	0
CCOC(=O)N1CCC2(CC1)OC(=O)C(C)=C2C(=O)NCc1ccc(C)cc1	0	0	-	0
C/C(=C(/CCOC(=O)c1ccccc1)SS/C(CCOC(=O)c1ccccc1)=C(\C)N(C=O)Cc1cnc(C)nc1N)N(C=O)Cc1cnc(C)nc1N	-	-	0	-
Cc1cccc(OCC(=O)Nc2ccc3c(C)cc(=O)oc3c2)c1	13µM	0	0	0
COc1ccc(-c2cc(-c3cccs3)c(C#N)c(SCC(=O)NCc3ccccc3OC)n2)cc1	39.8µM	0	0	0
CC(=O)Nc1ccc(/C=C/c2nc(-c3ccccc3O)n(-c3ccccc3)n2)cc1	0	0	-	0
COC(=O)c1cc2c(=O)n3ccccc3nc2n(Cc2cccnc2)c1=N	6.31µM	0	0	0
O=C(NCCc1ccccc1)c1ccc2c(c1)nc1n2CCOC1	0	8.91µM	-	0
OC(c1ccc(OCc2ccccc2)cc1)c1nnc(-c2ccccc2)o1 (stereo not drawn)	14.1µM	0	0	0
SMILES	ClpP mod	GLP1R inv ag	GLP1R ag	HEK293 tox
Cc1cc(NC(=O)c2ccccc2-c2ccccc2)ccc1Br	0	10µM	0	0
CSc1ccc(CCNC(=O)CCCn2nc(C)c3sc4ccccc4c3c2=O)cc1	0	0	-	0
CCOC(=O)c1nc2nc(-c3cccs3)cc(C(F)(F)F)n2n1	?	0	0	0
O=C(O)CCc1ccc(-c2ccc(Cl)cc2)n1CCC(=O)O	0	0	0	0
CCOC(=O)c1c(NC(=O)COC(=O)CCOc2ccccc2C)sc(C(=O)NC)c1C	20µM	0	0	0
O=c1oc2ccccc2cc1-c1csc(Cc2nc(-c3ccc(Cl)cc3)cs2)n1	0	0	0	0
COc1ccccc1CCNC(=O)C(=O)NCC(c1cccs1)S(=O)(=O)c1ccc(C)cc1 (stereo not drawn)	0	0	-	0
